Test results published in the supplement of paper PMC10981050.
Structures can show the parent of a compound that is named as a salt.

Test system: MOLM14
Experiment: cell viability relative to vehicle control; higher = less cytotoxic
Settings: 10 µM; SRSF2 genotype: SRSF2 wt/wt
Procedure, shortened: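 CRISPR-edited mutant clones and isogenic wild-type clones from four leukaemia lines were screened against Selleck bioactive, kinase and epigenetic probe libraries, with identity-inconsistent compounds excluded. Each compound was acoustically dispensed at a single 10 µM dose into 384-well plates holding 2000 cells in 50 µL medium per well. After 48 h the supernatant was removed and CellTiter-Glo luminescence was read. Viability was expressed as percent of the on-plate vehicle control and analysed in Genedata Screener.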

Compound | cell viability [%]
NCc1c[nH]c(=S)n1[C@H]1CCc2c(F)cc(F)cc2C1 [Nepicastat hydrochloride] | 101
CC(=O)Nc1ccc(OC(=O)c2ccccc2OC(C)=O)cc1 [Benorylate] | 101
CCC(=O)NC[C@@H]1C[C@H]1c1cccc2c1CCO2 [Tasimelteon] | 93.1
COc1ncnc(NS(=O)(=O)c2ccc(N)cc2)c1OC [Sulfadoxine (Sulphadoxine)] | 100
N[C@@H](Cc1cc(I)c(Oc2cc(I)c(O)c(I)c2)c(I)c1)C(=O)O [Levothyroxine sodium] | 101
C=C(C)[C@@H]1CC[C@]2(C(=O)O)CC[C@]3(C)[C@H](CC[C@@H]4[C@@]5(C)CC[C@H](O)[C@@](C)(CO)[C@@H]5CC[C@]43C)[C@@H]12 [23-Hydroxybetulinic acid] | 103
C[C@]12C=CC(=O)C=C1CC[C@H]1[C@@H]3C[C@@H](O)[C@](O)(C(=O)CO)[C@@]3(C)C[C@H](O)[C@@]12F [Triamcinolone (Aristocort)] | 98.3
O=C(O)C1=CO[C@@H](O[C@@H]2O[C@H](CO)[C@@H](O)[C@H](O)[C@H]2O)[C@H]2[C@@H]1C=C[C@]2(O)CO [Monotropein] | 104
Cn1ncc(Cl)c1-c1cc(C(=O)N[C@H](CN)Cc2cccc(F)c2)sc1Cl | 37.3
Cc1ccc(OCC(O)C(C)NC(C)C)c2c1CCC2 (configuration not stated) | 100
CN1CCCN(C(=O)c2cccc(-c3ccc(/C=C4/C(=O)Nc5ccc(Cl)cc54)o3)c2)CC1 | 0.29
O=S(=O)(c1ccccc1)c1cnc2c(N3CCNCC3)cccc2c1 | 100
CCn1c2ccccc2c2cc(Nc3ccnc(NCCCN4CCOCC4)n3)ccc21 | 0.71
Cc1cn(-c2cc(NC(=O)c3ccc(C)c(Nc4nccc(-c5cnccn5)n4)c3)cc(C(F)(F)F)c2)cn1 [Radotinib] | 100
CCCOc1ccc2[nH]c(NC(=O)OC)nc2c1 [Oxibendazole] | 3.24
COCC1=C(C(=O)OC(C)OC(=O)OC(C)C)N2C(=O)[C@@H](NC(=O)/C(=N\OC)c3csc(N)n3)[C@H]2SC1 (some centres not stated) [Cefpodoxime proxetil] | 95.7
Oc1c(F)cc(-c2cnccc2-c2ccc(N3CCOCC3)cc2)cc1F | 104
